Here are results for 40 compounds from PubChem BioAssay (NCI).

Compounds without any hit were thinned out: in the full panel of roughly 83,000, 20% have a hit.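 Values shown are percent growth following 48 h exposure of cells in 96-well plates to a single concentration of compound; below 10 was considered active.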 The source made the active and inactive calls.

In this assay the test system is MCF7 breast. Description: NCI-60 one-dose screen, 48 h (100 = growth as untreated, 0 = no growth, -100 = all killed). The conditions noted are these: 10 µM unless noted. The method, then:
Growth inhibition of the MCF7 human tumor cell line is measured as a screen for anti-cancer activity. Cells are grown in 96 well plates and exposed to the test compound for 48 hours. Compounds are tested at a single concentration, which is 10^-5 M for most compounds. The reported endpoint is percent growth (GI% or GIPRCNT), where numbers from 0 - 100% represent growth inhibition, and numbers from -100% - 0 represent cell death. For example, a value of 40 represents 60% growth inhibition. A value of 0 means no net growth occurred over the course of the experiment. A value of -40 indicates 40% of cells at the beginning of the experiment died by the end of the experiment. A value of -100 means all cells are dead at the end of the experiment.
NCI-60 Human Tumor Cell Lines Screen was performed using the standard one-dose NCI protocol, which is described in more detail at https://dtp.cancer.gov/discovery_development/nci-60/default.htm.
Compounds with GIPRCNT values below 10 were considered active. Activity score was based on GIPRCNT using the following formula: […]
Score is 0 for GIPRCNT values of 100 or above, 50 for GIPRCNT values of 0, and 100 for GIPRCNT values of -100.
As to `Clc1cc(Cl)cc(-c2ccc(-c3ccc(/C=N/NC4=NCCN4)cc3)s2)c1`, the growth is 16% (inactive).

For the compound `C=C1C(=O)O[C@H]2[C@H]1CC/C(Cn1cc(-c3cccc(Cl)c3)nn1)=C\CC[C@@]1(C)O[C@@H]21`, the growth was -46.8% (active).

In the case of `COc1ccc(S(=O)(=O)n2ccc(-c3ccc4c(c3)CCC(C)(C)O4)n2)cc1OC`, the growth was 64.3% (inactive).

As to `COc1ccc(CNCCCN2C(=O)c3ccc4c5c(ccc(c35)C2=O)C(=O)N(CCCNCCCCNCCCN)C4=O)c(OC)c1OC`, the growth is -19.7% (active).

In the case of `COc1ccc(C2NN=C3c4ccccc4CCC32)cc1` (stereo not given), the growth was 5.11% (active).

Take `COc1ccc(C(=O)N2NC(=O)/C(=C/c3ccc(Br)cc3)N=C2c2ccccc2)cc1`: the growth is 85.1% (inactive).

`c1ccc(Nc2nc(Nc3ccccc3)nc(Nc3ccccc3)n2)cc1`: the growth was 65% (inactive).

Consider `O=[N+]([O-])c1cccc(-c2nc3sccn3c2-c2ccnc(NCCCNS(=O)(=O)c3ccc(C(F)(F)F)cc3)n2)c1`, for which the growth was 14.9% (inactive).

Regarding `CCOC(=O)c1ccc2c(c1)nc(-c1ccc(OCc3ccccc3)c(OC)c1)n2-c1cc(C(C)(C)C)[nH]n1`, the growth was 63.1% (inactive).

As to `CCCCCCCC[C@@H](O)CC(=O)N[C@@H](CC(N)=O)C(=O)N[C@@H](CCC(N)=O)C(=O)N[C@@H](CC(=O)c1cc(C)cc(O)c1C(=O)c1c(O)cccc1O)CC(C)C`, the growth is 29.9% (inactive).

As to `CCOC(=O)c1cn2c3c(cccc3c1=O)C(=O)/C(=C/c1cccc(Cl)c1Cl)C2`, the growth is 96.2% (inactive).

For the compound `COc1ccc(S(=O)(=O)n2cc(C(=O)C(=O)Nc3ccncc3)c3ccccc32)cc1F`, the growth was 69.8% (inactive).

In the case of `FC(F)(F)c1ccccc1-c1cn2c(ccc3ccccc32)n1`, the growth was 77.4% (inactive).

With `O=c1[nH]c(Nc2ccc(S(=O)(=O)O)cc2)nc2nc(Nc3ccc(NC(=S)Nc4ccccc4)cc3)nc(-c3ccc(O)cc3O)c12`, the growth is 107% (inactive).

For the compound `O=C(O)c1cn(C2CC2)c2cc(N3CCN(C(=O)/C=C/c4ccc(Cl)cc4)CC3)c(F)cc2c1=O`, the growth is 89% (inactive).

In the case of `Cc1nc2cncc(C#Cc3cncc(C(=O)Nc4ccc(CN5CCN(C)CC5)c(C(F)(F)F)c4)c3)c2nc1C`, the growth is 19% (inactive).

`O=C(NS(=O)(=O)c1ccc2ccccc2c1)n1cc(-c2ccncc2)c(-c2ccc(Cl)c(O)c2)n1`: the growth is 114% (inactive).

Consider `O=C(NNC(=O)N1c2ccccc2C=Cc2ccccc21)c1ccccc1`, for which the growth is 95.6% (inactive).

As to `O=c1c2sc3ncccc3c2nnn1-c1ccccc1`, the growth is 90.6% (inactive).

With `COc1ccc2cc(-c3ccc(-c4ccc(C(=N)N)cc4)s3)ccc2c1`, the growth was 73.2% (inactive).

Regarding `Cc1[nH]c2ccc(F)cc2c1CCNC(=O)C1CCN(C(=O)c2ccccc2)CC1`, the growth was 93.9% [25 µM] (inactive).

Take `COc1ccc(-n2c(=S)sc3c(Cl)nc(C)nc32)c(OC)c1`: the growth was 13.8% (inactive).

In the case of `C/C(=C\c1ccc(OCC(=O)O)c(Cl)c1Cl)[N+](=O)[O-]`, the growth is 103% (inactive).

Regarding `Cc1nn(-c2ccc(Cl)cc2)c2ncnc(N/N=C/c3cccc([N+](=O)[O-])c3)c12`, the growth is 103% (inactive).

`CCCCCCN1CSC(=S)N(CCCCCC)C1`: the growth was 102% (inactive).

As for `C=C[C@@H]1C[C@@H]2Cc3c(C)cc(C)cc3N1O2`, the growth is 97.6% (inactive).

As for `O=C(/C=C/c1cc(-c2ccc3c(c2)OCO3)n[nH]1)c1ccc2c(c1)OCO2`, the growth is 84.8% (inactive).

For the compound `O=C(Nc1cccc(-n2cc(-c3ccncc3)c(-c3ccc(Cl)c(O)c3)n2)c1)c1ccccc1`, the growth is 62.6% (inactive).

As to `Cc1ccc(S(=O)(=O)c2nc(-c3ccccc3)oc2S(C)(=O)=O)cc1`, the growth is 3.86% (active).

As for `O=C(Nc1cccc(-n2cc(-c3ccncc3)c(-c3ccc(Cl)c(O)c3)n2)c1)Nc1ccc(Cl)c(C(F)(F)F)c1`, the growth is -16.6% (active).

In the case of `CCCCCCCCCCCCCCCCNC(=O)OC(C)C`, the growth is 1.73% (active).

As for `COc1cccc(-c2nc3sccn3c2-c2ccnc(NCCCNS(=O)(=O)c3ccc(F)cc3)c2)c1`, the growth was 31.8% (inactive).

Regarding `CN(C)c1cccc2c(S(=O)(=O)/N=C(\N)Nc3nc4ccccc4s3)cccc12`, the growth is 29.6% (inactive).

`CCCCCCCC/C=C/CCCCCCCC1=NC(C)(C)CN1C(C)(C)CO`: the growth is -44.3% (active).

On to `CCc1ccc(-c2ccc(=O)n(-c3ccc(S(N)(=O)=O)cc3)n2)cc1`, for which the growth was 30.2% (inactive).

As to `c1cc2[nH]ncc2cc1-c1nc2ccc3[nH]ncc3c2c2c1CCC2`, the growth is 32% (inactive).

For `NC(=S)N/N=C(/CCN1CCCC1)CC(C1=C(O)C2=CCCCC2OC1=O)c1ccccc1` (stereo not given), the growth was 14.9% (inactive).

In the case of `CO[C@H]1NC(=O)N(S(=O)(=O)c2ccc(Cl)cc2)[C@@H]1OC`, the growth was 99.4% (inactive).

For the compound `CC1CN(c2oc(-c3ccccc3)nc2C#N)CC(C)O1` (stereo not given), the growth is 77.1% (inactive).

Take `CCOC(=O)c1ccc(NC(=O)N2CC(C)OC(C)C2)cc1` (stereo not given): the growth was 96.4% (inactive).
